Results published in PubChem BioAssay.

Assay: S. cerevisiae growth modulation with rapamycin, primary screen, strain BY4716, OD600, 96 h (AID 1091); further: test concentration not given here
Settings: higher = more signal, called active from +8 up or from −8 down

z-score, inactive:
C=CC[C@@]12N=C(c3ccc(OCCCO)cc3)O[C@@H]1c1ccccc1CN(Cc1ccccc1)C2=O 5.67
COc1ccc([Si](C)(C)[C@@H]2[C@@H](CC(=O)N(CCO)Cc3ccccc3)O[C@]3(C(=O)N(Cc4cccc(N5CCC5=O)c4)c4ccccc43)[C@H]2C)cc1 1.61
CN(C)CCCC[C@@H]1NC(=O)[C@@H]2C[C@H](C(=O)O)[C@H](c3ccc(O)cc3)N2C1=O -0.587
CCOC(=O)C1=CCC(c2cccc3ccccc23)N(S(=O)(=O)c2ccc(C)cc2)C1 (stereo unspecified) 3.55
CO[C@@H]1COC(=O)CC=C[C@@H](C)[C@H](OC)COC(=O)CC=C[C@H]1C -0.891
C=C(COC)/C(=C/C[C@H](OC(C)=O)c1ccc(OCCO)cc1)c1cnc2ccccc2c1 1.09
CO[C@H]1O[C@H](CO)[C@@H](OC(=O)Nc2ccc(Oc3ccccc3)cc2)[C@H](OC(=O)Nc2ccccc2-c2ccccc2)[C@H]1OC(=O)Nc1ccccc1-c1ccccc1 0.792
CCC1=C2CN(Cc3ccccc3Br)[C@@H]([C@@H](O)Cc3ccccc3)C2C=CCC1 (stereo partly specified) -1.13
[N-]=[N+]=NCc1ccccc1C[C@@]1(C(=O)N2CCOCC2)N=C(c2ccc(OCCCO)cc2)O[C@@H]1c1ccccc1N=[N+]=[N-] 6.02
C=CC(=O)O[C@@H](Cc1ccccc1)[C@H]1C2C=CCCC=C2CN1Cc1cccc(Cl)c1 (stereo partly specified) -1.47
NC(=O)[C@H]1[C@@H]2C(=O)O[C@@H](c3ccccc3)[C@@H](c3ccccc3)N2[C@@H](c2ccc(O)cc2)[C@]12C(=O)Nc1ccc(C#CCCO)cc12 -0.503
NC(=O)NCC#Cc1ccc2c(c1)[C@]1(C(=O)N2)[C@H](C(N)=O)[C@H]2C(=O)O[C@H](c3ccccc3)[C@H](c3ccccc3)N2[C@@H]1c1ccccc1OCCO 0.804
C=CC[C@]1(C(N)=O)N=C(c2ccc(OCCCO)cc2)O[C@H]1c1ccccc1CN=[N+]=[N-] -0.655
C[N+](C)(C)CCCCNC(=O)[C@@H]1C[C@@H]2C(=O)N3CCC[C@H]3C(=O)N2[C@@H]1c1cccc(OCCO)c1 -2.42
O=C1O[C@H](c2ccccc2)[C@H](c2ccccc2)N2[C@H]1[C@@H](C(=O)Nc1nc3ccccc3s1)[C@]1(C(=O)Nc3ccc(C#CC4(O)CCCCCC4)cc31)[C@H]2c1ccc(O)cc1 0.439
COc1ccc(C(O)C2C=CC3C(=O)N(C)C(=O)C3N2N2CCCCC2)cc1OCc1ccccc1 (stereo unspecified) 1.01
CC1=C([C@H](O)CCc2ccccc2)[C@H](CO)[C@@H]2C(=O)N(Cc3ccccc3)C(=O)[C@@H]2C1 -0.873
C=C[C@H](OC)[C@@H](OC(=O)Nc1ccc(SC)cc1)c1ccc(OC)c(O)c1 -0.44
CC(C)(C)OC(=O)CC[C@@]1(C(=O)NCc2ccccc2)N=C(c2ccc(OCCCO)cc2)O[C@@H]1c1ccccc1 0.264
O=C1c2ccccc2[C@](Cc2ccccc2I)(C(=O)NCC(F)(F)F)[C@H](c2ccc(CO)cc2)N1Cc1ccccc1C(F)(F)F -1.32
C=CCC(OC(C)=O)[C@@H]1[C@@H](N(Cc2cccc3ccccc23)C(=O)Cc2ccc(F)cc2)c2cc(OCCCO)ccc2N1C(=O)Cc1ccc2ccccc2c1 (stereo partly specified) -0.276
C=CCN1C(=O)[C@@]2(Cc3ccccc3)N=C(c3ccc(OCCCO)cc3)O[C@H]2c2ccccc21 1.63
Cc1ccc(N2C(=O)c3ccccc3[C@@H](C(=O)NCc3ccccc3)[C@@H]2c2ccc(CO)cc2)nc1 0.76
CO[C@H]1COC(=O)[C@H](C)COC(=O)[C@H](Cc2ccccc2)NC(=O)CC=C[C@H]1C -0.798
CN(C)CCCC[C@@H]1NC(=O)[C@@H]2C[C@H](C(=O)NCCCCCNC(=O)CS)[C@H](c3ccc(O)cc3)N2C1=O -0.342
O=C1O[C@H](c2ccccc2)[C@H](c2ccccc2)N2[C@H]1[C@@H](C(=O)NC[C@H](O)c1ccccc1)[C@]1(C(=O)Nc3ccc(C#CC4=CCCCC4)cc31)[C@H]2c1ccc(OCCO)cc1 4.01
